ClpP mod: qHTS Assay for Activators of ClpP; hit rate 1.9% among 340,000; purified B. subtilis ClpP, FRET peptide cleavage, 20 min; AID 651965, 2013; ATP-dependent Clp protease proteolytic subunit (Bacillus subtilis (strain 168)), P80244; Potency, µM (highest dose often 57.5 µM), for inactives: at the highest dose activity change, negative = active; active = well fitted falling curve with a large enough effect; inconclusive = small, poorly fitted or top-dose-only effect; inactive = no such curve, though single readings can be large or run the other way; also: the source files actives as falling curves though it sought activators and does not explain the sign; nearly all actives have a fitted effect of over 65% in size
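Buffer: 100 mM Tris/HCl pH8, 100 mM KCl, 0.05% low protease BSA, 2.5% glycerol, 0.01% Tween-20. ClpP 10 microg/mL final; 20 min RT; delta FRET normalized to ADEP and DMSO controls.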
TDP43 rescue: inhibitors of TDP-43 toxicity in yeast; TDP-43 expressing yeast growth rescue, BacTiter-Glo, 24 h; Potency, µM (top dose mostly 46.1 µM), for the others: top-dose growth rescue (activation), actives largely listed as activators; hit rate 1.8% among 410,000; also: % of control where 0% means no effect; nearly all actives have a fitted effect of over 50% in size
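Yeast cells expressing TDP-43 under galactose induction are exposed to compounds for 24 hr at 30 deg C. BacTiter-Glo luminescence measures growth, so protective compounds score as activators.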
MmCpn inh: blocks the Methanococcus maripaludis chaperonin Mm-Cpn | purified Mm-Cpn ATPase, ADP Transcreener TR-FRET | Potency, µM (highest dose often 76.9 µM), without a hit: at the highest dose activity, negative = inhibition, usual class: inhibitors | hit rate 0.031% among 330,000 | AID 504842; also: % is scaled to controls: 0 for no effect and ±100 for the full control effect; nearly all actives have a fitted effect of over 80% in size
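Quantitative HTS used 25 nM Mm-CPN and 10 uM ATP in magnesium/KCl Tris buffer, pH 7.4, with 1 mM DTT. Hydrolysis ran 30 min at 37°C; ADP was read by HTRF.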
Abeta yeast res: restores growth of yeast expressing A-beta42 peptide; yeast expressing A-beta42, growth rescue, OD600, 48 h; response scale: 0% DMSO, 100% iron-clioquinol control; Potency, µM (doses to about 46.1 µM), hits mostly activators; hit rate 0.063% among 410,000; AID 1347071; also: nearly all actives have a fitted effect of over 55% in size
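Growth rescue measured by 600 nm absorbance after 48 h yeast culture at 30 C with compound. Values normalized between DMSO and an equimolar ferric chloride plus clioquinol control.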
FUS suppressor: FUS proteinopathy suppression in yeast. AID 1347120. S. cerevisiae FUS-expressing, growth rescue, OD600, 24 h. Potency, µM (doses to about 76.6 µM), hits mostly activators. hit rate 0.24% among 390,000;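 also: plate controls were DMSO vehicle for no effect and reference control for full effect; nearly all actives have a fitted effect of over 55% in size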
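Compound concentration series was pinned onto galactose-induced FUS-expressing yeast seeded at OD 0.005. Plates sat 24hr at 30C; absorbance at 600 nm gave growth. DMSO served as background control.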
aSyn yeast inh: alpha-synuclein toxicity inhibition in yeast. Yeast expressing alpha-synuclein, growth rescue, BacTiter-Glo, 24 h. Potency, µM (top dose mostly 46.1 µM), for inactives: top-dose growth rescue (activation), usual class: activators. hit rate 0.14% among 370,000; also: % of control where 0% means no effect; nearly all actives have a fitted effect of over 65% in size
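Rescue of yeast growth: cells expressing toxic alpha-synuclein, induced in galactose at OD600 0.02, incubated with compound 24 h at 30 C. ATP luminescence quantified growth; inhibitors of toxicity appear as activators.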
* hit, by the source's call; i = inactive; ? = inconclusive; · = no result shown; [ ] = another dose, or the depositor's remark. The list is not random: actives were taken first. Their share in the collection is about 3.6%. Unless noted, calls follow the shape of the dose curve; as a rule, active = well fitted curve in the direction sought with a large enough effect; inconclusive = small, poorly fitted or top-dose-only effect, or another doubt; inactive = no such curve, though single readings can be large; an effect the other way counts as inactive or inconclusive. Potency is read from the fitted curve at half-maximal effect.

SMILES | ClpP mod | TDP43 rescue | MmCpn inh | Abeta yeast res | FUS suppressor | aSyn yeast inh
Cc1cc(C)c2sc(NC(=O)C3=COCCO3)nc2c1 | -12% | 18µM* | -1% | i | ? | -2%
CCCCc1cc(=O)oc2cc(C)cc(OC(C)C(=O)O)c12 (centres undefined) | 16µM* | -10% | -4% | i | i | 0%
COc1ccc(N2C(=O)CC(Sc3nnc(-c4ccccc4)o3)C2=O)cc1 (centres undefined) | 20% | 11µM* | -28% | i | i | ·
Cc1ccc(C)c(NC(=S)NC(=O)c2cncc(Br)c2)c1 | -1% | 11µM* | · | ? | i | -4%
CC(C)c1ccc(NC(=O)CSC2=Nc3ccccc3C3=NC(CC(=O)NCc4cccs4)C(=O)N23)cc1 (centres undefined) | -1% | ? | · | 13µM* | i | ·
CC1CCC/C(=C\Nc2ccccc2C(=O)O)C1=O (centres undefined) | 22µM* | -4% | -3% | i | i | 17%
COC(=O)Cc1cc(=O)n2[nH]c(C)cc2n1 | -7% | -14% | 2% | i | i | 1%
COc1ccc2c(C)cc(SCC(=O)Nc3c(C)n(C)n(-c4ccccc4)c3=O)nc2c1 | 25µM* | -1% | -2% | i | i | 1%
CCCCOc1c(Cl)cc(C(=O)N(Cc2ccc(C)o2)C2CCS(=O)(=O)C2)cc1Cl (centres undefined) | 1% | ? | · | i | ? | ·
COc1ccc(OC)c(S(=O)(=O)NCc2ccc3c(c2)CCN3C(=O)c2cccc(C)c2)c1 | -1% | 17% | · | i | ? | ·
COc1ccc(CNC(=O)CCc2c(C)c3cc4c(C)coc4c(C)c3oc2=O)cc1OC | -16% | 15% | · | i | i | ·
COCCNC(=S)N/N=C(\C)c1cccc(C(F)(F)F)c1 | · | -18% | 4% | 11µM* | i | -12%
O=C(CSc1nc2ccc(Cl)cc2[nH]1)NC1CCCc2ccccc21 (centres undefined) | · | -36% | -1% | i | i | -6%
O=c1[nH]ncc(N2CCCC2)c1Cl | · | -13% | 2% | i | i | 1%
COc1ccc(C2=CC(c3ccco3)n3ncnc3N2)cc1 (centres undefined) | · | -4%[9.22 µM] | -7% | i | i | -3%
CC(C)C1Nc2ccc(C(=O)O)cc2C2C=CCC21 (centres undefined) | -4% | 18µM* | -5% | i | i | -1%
CCC(C)NC(=O)NC1C(NC(=O)NC(C)CC)N(C)C(=O)N1C (centres undefined) | -2% | -6% | 0% | i | i | 1%
N/C(=N\OC(=O)c1ccc2ccccc2c1)c1ccncc1 | 0% | 13µM* | -7% | i | i | 10%
CCCN(CC1CC1)C(=S)Nc1ccc(C(C)=O)cc1 | 8% | 17% | 0% | i | i | 7%
Cc1ccccc1CCNC(=O)c1ccc2c(c1)c(C)c(C)n2C | -21% | 23% | · | i | ? | ·
Cc1cc(C(=O)CSc2nnc(-c3ccncc3)n2-c2ccccc2)c(C)n1C | 3% | -6% | -26% | i | 32µM* | -9%
CCN(CC(=O)NCc1ccc(F)cc1)C(=O)Cc1ccc(OC)cc1 | 16µM* | ? | 0% | i | i | -8%
O=C(O)c1cc2c(ccc3ccccc32)o1 | 28µM* | 15% | 1% | i | i | -7%
Cc1cc(NC(=O)C2CCN(S(=O)(=O)c3ccc(Br)s3)CC2)ccc1Br | 0% | 22% | · | i | i | ·
Clc1ccc(COn2c(-c3ccccc3)nc3ccccc32)cc1 | -3% | 18µM* | 1% | i | i | -19%
CCCOc1cccc(C(=O)Nc2cc(-c3nc4ccccc4[nH]3)ccc2C)c1 | -29% | 5% | · | i | ? | ·
